{"source": "paper PMC4336329", "about": "(PLoS ONE, 2015)", "note": "Screen size: about 310,000 compounds; about 14,000 (4.5%) showed an effect of 50% or more. Effects have a minus sign here. The entries come from a sample that favours strong results as a whole.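 Further: peak tail current of the secondary pulse compared with the same well before compound.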"}
{"target": "human ether-à-go-go-related gene (hERG) potassium channel (human, UniProt Q12809)", "sequence (Q12809 whole entry, looked up)": "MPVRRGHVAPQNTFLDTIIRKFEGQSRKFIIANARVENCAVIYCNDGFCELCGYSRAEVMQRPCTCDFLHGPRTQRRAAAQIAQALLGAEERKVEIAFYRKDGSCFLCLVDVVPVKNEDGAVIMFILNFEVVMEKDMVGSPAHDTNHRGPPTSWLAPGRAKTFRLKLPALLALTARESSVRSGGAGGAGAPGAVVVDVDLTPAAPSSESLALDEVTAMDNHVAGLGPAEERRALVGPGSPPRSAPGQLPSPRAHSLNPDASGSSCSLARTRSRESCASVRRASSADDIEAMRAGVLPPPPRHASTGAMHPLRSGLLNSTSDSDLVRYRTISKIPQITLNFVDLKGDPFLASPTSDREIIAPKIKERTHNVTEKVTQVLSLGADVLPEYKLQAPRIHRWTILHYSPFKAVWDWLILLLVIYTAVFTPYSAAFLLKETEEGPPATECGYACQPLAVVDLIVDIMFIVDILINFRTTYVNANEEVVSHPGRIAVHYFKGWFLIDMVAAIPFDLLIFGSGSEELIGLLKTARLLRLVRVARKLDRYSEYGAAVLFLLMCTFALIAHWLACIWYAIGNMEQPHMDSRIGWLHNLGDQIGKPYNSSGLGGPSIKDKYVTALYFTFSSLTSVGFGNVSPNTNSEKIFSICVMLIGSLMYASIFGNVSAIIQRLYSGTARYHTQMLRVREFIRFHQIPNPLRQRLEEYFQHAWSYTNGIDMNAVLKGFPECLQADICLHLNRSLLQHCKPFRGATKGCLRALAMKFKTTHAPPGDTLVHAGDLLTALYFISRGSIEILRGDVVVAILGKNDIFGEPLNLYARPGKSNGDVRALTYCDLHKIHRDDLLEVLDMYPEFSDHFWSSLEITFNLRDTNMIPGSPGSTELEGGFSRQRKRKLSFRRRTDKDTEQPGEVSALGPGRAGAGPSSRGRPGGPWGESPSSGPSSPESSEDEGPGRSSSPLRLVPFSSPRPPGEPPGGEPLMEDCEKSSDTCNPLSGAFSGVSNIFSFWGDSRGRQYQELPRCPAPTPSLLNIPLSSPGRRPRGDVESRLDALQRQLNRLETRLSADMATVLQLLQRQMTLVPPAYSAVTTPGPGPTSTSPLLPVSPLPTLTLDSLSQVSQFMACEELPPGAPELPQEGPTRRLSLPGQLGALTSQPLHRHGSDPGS", "experiment": "primary screen, population patch clamp on CHO cells stably expressing hERG; higher = less effect of the substance", "units": {"hERG current change (%, negative = inhibition) at 10uM": "%"}}
{"smiles": "Cc1ccc(NCc2ccco2)cc1C.O=C(O)C(=O)O", "hERG current change (%, negative = inhibition) at 10uM": 1.93}
{"smiles": "CN1CCN(C(=O)C2=C[C@@H](c3coc4ccccc4c3=O)C[C@@H](OCc3ccc(CO)cc3)O2)CC1", "hERG current change (%, negative = inhibition) at 10uM": -22.5}
{"smiles": "CCNc1nc(NC(C)C)nc(Nn2cnnc2)n1", "hERG current change (%, negative = inhibition) at 10uM": 9.05}
{"smiles": "Cc1ccc2nc(-c3ccncc3)cc(C(=O)Nc3ccc4c(c3)OCCO4)c2c1", "hERG current change (%, negative = inhibition) at 10uM": 3.46}
{"smiles": "O=C(O)C(=O)O.c1ccc(COc2ccc(OCCCNC3CCCC3)cc2)cc1", "hERG current change (%, negative = inhibition) at 10uM": -57.1}
{"smiles": "O=C(O)c1ccccc1S(=O)(=O)NCC(O)COC1CCCCC1", "note": "(centres unmarked)", "hERG current change (%, negative = inhibition) at 10uM": -2.65}
{"smiles": "COc1ccc(N2Cc3ccccc3C2)cc1Cl", "hERG current change (%, negative = inhibition) at 10uM": -59.9}
{"smiles": "COCCNC(=O)c1cc2c(=O)n3cccc(C)c3nc2n1C", "hERG current change (%, negative = inhibition) at 10uM": 11.7}
{"smiles": "Cc1ccc(C(CC(=O)NCCCN(C)C)c2ccc(OC(C)C)cc2)cc1", "note": "(centres unmarked)", "hERG current change (%, negative = inhibition) at 10uM": -42.9}
{"smiles": "CC(C)NC(=O)CSCc1ccccc1Cl", "hERG current change (%, negative = inhibition) at 10uM": 12.9}
{"smiles": "CC1CN(c2ccc([N+](=O)[O-])cc2C(=O)N2CCOCC2)CC(C)N1", "note": "(centres unmarked)", "hERG current change (%, negative = inhibition) at 10uM": -9.17}
{"smiles": "O=C(CSc1nc2ccccc2n1-c1ccccc1)Nc1ncc(Cl)cc1Cl", "hERG current change (%, negative = inhibition) at 10uM": 12.1}
{"smiles": "Cc1ccc(C)c(N2CCN(CCCNC(=O)CCC(=O)N3CCOc4ccc(Cl)cc43)CC2)c1", "hERG current change (%, negative = inhibition) at 10uM": -55.9}
{"smiles": "COc1ccc(CCNC(=O)C2CC(c3ccc(C(F)(F)F)cc3)=NO2)cc1", "note": "(centres unmarked)", "hERG current change (%, negative = inhibition) at 10uM": -6.74}
{"smiles": "CCN1CCCC1CNC(=O)c1ccc(N2CCOCC2)c(NS(=O)(=O)c2ccc(OC)cc2)c1", "note": "(centres unmarked)", "hERG current change (%, negative = inhibition) at 10uM": -24.4}
{"smiles": "O=C(C1=C[C@H](c2ccc(C(F)(F)F)cc2)C[C@H](OCc2ccc(CO)cc2)O1)N1CCN(Cc2ccc3c(c2)OCO3)CC1", "hERG current change (%, negative = inhibition) at 10uM": -19.5}
{"smiles": "Cl.O=S(=O)(NCC(c1ccco1)N1CCCCC1)c1cccc(C(F)(F)F)c1", "note": "(centres unmarked)", "hERG current change (%, negative = inhibition) at 10uM": -57.7}
{"smiles": "Cc1ccc(-c2nn3nnnc3c3ccccc23)cc1C", "hERG current change (%, negative = inhibition) at 10uM": -1.31}
{"smiles": "CCC(=O)Nc1cccc(NC(=O)c2cccc([N+](=O)[O-])c2)c1", "hERG current change (%, negative = inhibition) at 10uM": -61.2}
{"smiles": "CC(=O)N1CCc2c(sc(NC(=O)CS(=O)(=O)c3ccc(F)cc3)c2C(N)=O)C1", "hERG current change (%, negative = inhibition) at 10uM": 15.7}
{"smiles": "Cc1ccc(S(=O)(=O)N(C)/N=C/C=C/c2ccccc2)cc1", "hERG current change (%, negative = inhibition) at 10uM": 0.391}
{"smiles": "CC(=O)Nc1ccc(/C=C/C(=O)c2ccc3c(c2)OCCO3)cc1", "hERG current change (%, negative = inhibition) at 10uM": -0.901}
{"smiles": "O=C(CCCN1C(=O)/C(=C\\c2cccs2)SC1=S)Nc1cccc(C(=O)O)c1", "hERG current change (%, negative = inhibition) at 10uM": 9.57}
{"smiles": "O=C1CCCCCC1C1(O)C(=O)Nc2ccccc21", "note": "(centres unmarked)", "hERG current change (%, negative = inhibition) at 10uM": -1.78}
{"smiles": "CCn1c(SCC(=O)Nc2ccc(OCc3ccccc3)cc2)nnc1-c1ccco1", "hERG current change (%, negative = inhibition) at 10uM": -0.171}
{"smiles": "Cc1ccccc1S(=O)(=O)Cc1ccc(C(=O)NCCN(C)Cc2ccccc2)o1", "hERG current change (%, negative = inhibition) at 10uM": -48.5}
{"smiles": "COc1ccc(CC(=O)N2N=C(C)CC2(O)C(F)(F)F)cc1", "note": "(centres unmarked)", "hERG current change (%, negative = inhibition) at 10uM": 2.87}
{"smiles": "COc1ccccc1N1CCN(C(=O)c2ccc(-c3ccccc3)cc2)CC1", "hERG current change (%, negative = inhibition) at 10uM": -5.25}
{"smiles": "CC(=O)N1CCC(C(=O)N2CCN(S(=O)(=O)c3ccc(F)cc3)CC2)CC1", "hERG current change (%, negative = inhibition) at 10uM": -1.33}
{"smiles": "O=C(c1ccc2c(c1)OCO2)C1CCCN(Cc2c(F)ccc(F)c2F)C1", "note": "(centres unmarked)", "hERG current change (%, negative = inhibition) at 10uM": -15.8}
{"smiles": "Nc1ccc(-c2cnc3ccccc3n2)cc1", "hERG current change (%, negative = inhibition) at 10uM": 0.217}
{"smiles": "CS(=O)(=O)c1ccc(C(=O)CN2C(=O)NC3(CCCc4ccccc43)C2=O)cc1", "note": "(centres unmarked)", "hERG current change (%, negative = inhibition) at 10uM": -51.5}
{"smiles": "CCC1CCCCN1C(=O)CCc1nnc(C2CCCCC2)o1", "note": "(centres unmarked)", "hERG current change (%, negative = inhibition) at 10uM": -55}
{"smiles": "Cc1nc2c(-c3ccc(F)cc3)c(C)nn2c(C)c1CCC(=O)N1CCC2(CC1)OCCO2", "hERG current change (%, negative = inhibition) at 10uM": -67.8}
{"smiles": "Cc1ccccc1CN1CCN(C(=O)c2ccco2)CC1.O=C(O)C(=O)O", "hERG current change (%, negative = inhibition) at 10uM": 7.41}
{"smiles": "COCC(C)OC(=O)c1c(N)n(CC(C)C)c2nc3ccccc3nc12", "note": "(centres unmarked)", "hERG current change (%, negative = inhibition) at 10uM": -67.8}
{"smiles": "COC(=O)c1[nH]c2ccc(Br)cc2c1NC(=O)CN1CCCCC1CCO", "note": "(centres unmarked)", "hERG current change (%, negative = inhibition) at 10uM": -2.6}
{"smiles": "O=C(Nc1ccccc1N1CCCCC1)c1ccc(Cl)cc1", "hERG current change (%, negative = inhibition) at 10uM": 12.6}
{"smiles": "Cc1cccc(-c2nnc(SCC#N)n2-c2ccccc2)c1", "hERG current change (%, negative = inhibition) at 10uM": -54.7}
{"smiles": "O=C(NCCN1CCOCC1)c1ccc2c(c1)N(Cc1ccc(F)cc1)C(=O)c1ccccc1S2(=O)=O", "hERG current change (%, negative = inhibition) at 10uM": 0.647}
{"smiles": "Cc1ccc(C2(C)NC(=O)N(CC(=O)NC(C)c3ccccc3)C2=O)cc1", "note": "(centres unmarked)", "hERG current change (%, negative = inhibition) at 10uM": 11.7}
{"smiles": "COc1cc2c(cc1OC)CN(C(=O)c1cc(C3CC3)nn1-c1ccccc1)CC2", "hERG current change (%, negative = inhibition) at 10uM": -56.2}
{"smiles": "COC(=O)c1ccc(NC(=O)CCN2CCN(c3ccccc3)CC2)cc1", "hERG current change (%, negative = inhibition) at 10uM": -28.9}
{"smiles": "Cc1ccc(C)c(Cn2c3ccccc3c3cnn(CC(=O)NCCN4CCOCC4)c(=O)c32)c1", "hERG current change (%, negative = inhibition) at 10uM": -45}
{"smiles": "C=CCN1C(=O)C(CC(=O)NCC)SC1=Nc1cc(Cl)ccc1Cl", "note": "(centres unmarked)", "hERG current change (%, negative = inhibition) at 10uM": -2.76}
{"smiles": "O=C(O)c1nn2c(C(F)(F)F)cc(-c3cccs3)nc2c1Cl", "hERG current change (%, negative = inhibition) at 10uM": 1.4}
{"smiles": "COc1ccc(N2C(=O)CC(N3CCCC4CCCCC43)C2=O)cc1", "note": "(centres unmarked)", "hERG current change (%, negative = inhibition) at 10uM": 1.28}
{"smiles": "O=C(Nc1ccccc1)OCc1ccccn1", "hERG current change (%, negative = inhibition) at 10uM": 10.8}
{"smiles": "CCC1CCCCN1C(=O)CSc1nnc(CNC(=O)COc2ccc(Cl)cc2)o1", "note": "(centres unmarked)", "hERG current change (%, negative = inhibition) at 10uM": -32.5}
{"smiles": "O=C(c1ccco1)N1CCN(Cc2cn[nH]c2-c2ccc(F)cc2F)CC1", "hERG current change (%, negative = inhibition) at 10uM": -12.8}
{"smiles": "Cc1cccc(NC(=O)c2cc3ccccc3o2)c1", "hERG current change (%, negative = inhibition) at 10uM": -19.8}
{"smiles": "COc1ccc2cc(CN(CC3CCCO3)S(=O)(=O)c3ccc(C(C)=O)cc3)c(=O)[nH]c2c1", "note": "(centres unmarked)", "hERG current change (%, negative = inhibition) at 10uM": -11.4}
{"smiles": "Nc1nc2n(n1)C(c1ccccc1Cl)CC(c1ccc(F)cc1)N2", "note": "(centres unmarked)", "hERG current change (%, negative = inhibition) at 10uM": -25.1}
{"smiles": "Cc1ccc(CSCCNC(=O)CN(c2cccc([N+](=O)[O-])c2)S(C)(=O)=O)cc1", "hERG current change (%, negative = inhibition) at 10uM": -53.2}
{"smiles": "COC(=O)C1=C(c2ccc3ccccc3c2)C[C@@H]2CC[C@H]1N2C(=O)N1CCCCC1", "hERG current change (%, negative = inhibition) at 10uM": 2.21}
{"smiles": "CC1CC(C)CN(S(=O)(=O)N2CCCC(C(=O)NC(C)c3ccccc3)C2)C1", "note": "(centres unmarked)", "hERG current change (%, negative = inhibition) at 10uM": 3.1}
